# High-throughput results deposited in PubChem BioAssay by National Center for Advancing Translational Sciences (NCATS).
# Only some compounds are listed: those with a hit (about 7.3% of all), similar ones and a draw of the others.
# Vaccinia mCherry: inhibitors of vaccinia virus infection (mCherry reporter signal) | Vaccinia virus mCherry reporter infection, fluorescence | Potency, µM (top dose mostly 36.5 µM), for inactives: at the top dose activity change, negative = inhibition, hits mostly inhibitors | 0.63% of 310,000 active; calls by dose curve; tested in A549 cells; note: potency is the fitted concentration of half-maximal effect; nearly all actives have a fitted effect of over 35% in size
# HCV inh: HCV inhibition | Potency, µM (highest dose often 41.8 µM), inactives show at the highest dose activity change, negative = inhibition, actives largely listed as inhibitors | Huh7.5.1 HCVcc-Cre infection, luciferase reporter, 44 h | 3.4% of 340,000 active; active = well fitted inhibition curve with a large enough effect; inconclusive = small, poorly fitted or top-dose-only effect, or another doubt; inactive = no such curve, though single readings can be large or run the other way; note: potency is the fitted concentration of half-maximal effect
#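 Infectious HCVcc-Cre (~0.5 moi) was added to cells just after compound, with cells seeded 4 h earlier at 1,000 per well. Luciferase activity after 44 h culture reported infection; substrate was incubated 15 min at room temperature before reading.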
# HCMV inh: human cytomegalovirus inhibition | HFF cells, HCMV-luciferase reporter, 72 h; active compounds read low | 4.5% of 410,000 active | activity change, negative = inhibition, % at 57.5 µM; in the data active = activity change below about -60%; inconclusive = no clear call, values can overlap the other calls; inactive = above about -39%
#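 Inhibition of viral replication was scored as loss of reporter luminescence in HFFs infected with HCMV-luciferase (MOI 1 PFU/cell) for 72 h; compounds tested at 2 doses, normalized to buffer and Salinomycin controls.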
# FMDV antiviral: blocks foot and mouth disease virus | FMDV antiviral cell-based qHTS | 1.2% of 410,000 active | Potency, µM (titrated, usually from 57.9 µM), for inactives: at the top dose activity change, negative = inhibition, most hits filed as inhibitors; calls by dose curve; tested in HEK293T cells; note: read-out not given here; potency is the fitted concentration of half-maximal effect; nearly all actives have a fitted effect of over 45% in size
# Vaccinia Venus: vaccinia inhibition (Venus reporter). Vaccinia virus Venus reporter expression, fluorescence. Potency, µM (titrated, usually from 36.5 µM), for the others: at the highest dose activity change, negative = inhibition, hits mostly inhibitors. 0.46% of 330,000 active. AID 720580; calls by dose curve; tested in A549 cells; note: potency is the fitted concentration of half-maximal effect; nearly all actives have a fitted effect of over 30% in size
# * marks the source's active call; other numbers are inactive results; i = inactive; ? = inconclusive; · = not tested or not shown; + = active, no number; [ ] = another dose, or the depositor's remark. % is set by controls: 0 for no effect and ±100 for the full control effect.
SMILES,Vaccinia mCherry,HCV inh,HCMV inh,FMDV antiviral,Vaccinia Venus
COc1ccc(CN2CCC(n3cc(C(=O)N4CCCCC4)nn3)CC2)c(OC)c1,-12.4%,·,·,-10.2%,-9.0%
COc1ccc(NC(=O)C2(C)CCN2Cc2ccccc2OC(F)F)cc1OC (stereo unspecified),9.8%,·,45.9,-28.6%,-0.3%
CCCN(CCC)C(=O)CSc1nc2n[nH]c(C)c2c(=N)n1-c1ccc(OCC)cc1,·,?,·,-24.6%,?
COc1ccc(NS(=O)(=O)c2ccc(NC(=O)c3ccc(CN4CCOCC4)cc3)cc2)cc1,?,1.41µM*,-88.8*,-27.9%,-25.5%
CS(=O)(=O)c1ccc2nc(N)sc2c1,-13.3%,5.6%,47.5,12.2%,-7.2%
c1ccc(Nc2nc(-c3ccoc3)nc3ccccc23)cc1,·,·,·,-14.2%,·
Cc1ccc(-n2c(C)cc(C(=O)CSc3nncs3)c2C)cc1,?,?,-70.5*,·,?
CC(=O)c1ccc(NC(=O)CCc2c(C)nn(-c3ccc4nncn4n3)c2C)cc1,-5.7%,·,14.5,-13.6%,-3.3%
Cc1ccccc1C(=O)N/N=C/c1ccc([N+](=O)[O-])s1,-21.9%,?,-95.9*,·,?
O=[N+]([O-])c1cc(-c2nc(-c3ccccc3)no2)ccc1N1CCCC1,-24.8%,·,-80.1*,-11.6%,?
S=c1nc[nH]c2c1ncn2C1CCCO1 (stereo unspecified),11.2µM*,12.3%,16.1,-13.4%,?
CCCCCn1c(CCCNC(=O)c2cccc(C)c2)nc2ccccc21,-20.6%,·,-85.1*,?,?
C=CC(=O)NCCCc1cc(C(C)(C)C)c(O)c(C(C)(C)C)c1,?,?,-95.9*,0.0%,?
CCOC(=O)[C@]12Cc3cc(Cl)ccc3[C@H]1N(C)C(=O)c1cc(OC)ccc12,?,·,-96.5*,15.8µM*,?
COC(=O)C1CCN(Cc2ccc3c(c2)CN(C(=O)c2cc4cc(F)ccc4[nH]2)CCO3)CC1,-5.2%,·,·,-22.1%,1.0%
COc1ccc2c3n([n+]([O-])c2c1)C(C)CN=C3c1cc(Cl)c(N)c(Cl)c1 (stereo unspecified),·,·,58.3,·,·
CCCCCCOc1ccc(CN2CCN(CCO)CC2)cc1,·,10µM*,-36.8,5.3%,·
COc1ccc2c(C)c(CCC(=O)NCc3ccccc3OC)c(=O)oc2c1,-14.4%,·,-11.9,-5.8%,-3.0%
O=C1N[C@@H](Cc2ccccc2)C(=O)N2[C@@H]3N(S(=O)(=O)c4ccccc4)c4ccccc4[C@]3(Br)C[C@@H]12,?,-2.6%,-27.6,0.0%,?
O=C(Oc1c(CN2CCOCC2)cc(Cl)c2cccnc12)c1cccs1,?,?,-98.2*,-16.9%,?
CCN(C(=O)CSc1nc2n[nH]c(C)c2c(=N)n1-c1ccc(Cl)c(C)c1)c1cccc(C)c1,·,?,0.0,-28.8%,·
COc1ccc(N2CCN(C(c3ccccc3)c3nnnn3Cc3ccccc3)CC2)cc1 (stereo unspecified),-16.1%,·,·,·,-20.8%
C[C@@H]1COc2cc(N3CCCCC3)ccc2S(=O)(=O)N1,·,·,8.6,·,·
Cc1cccc(NC(=O)CSc2nnc(NC(=O)CN3CCCCC3)s2)c1,·,1.6%,-10.0,·,·
CCCNc1nc2c(c(=O)n(C)c(=O)n2C)n1CCc1ccccc1,·,14.1µM*,-64.7*,14.1µM*,·
O=c1[nH]c2ccc(NCc3ccccc3OCc3ccc(Cl)cc3)cc2[nH]1,·,?,-73.0*,?,·
O=C(COc1ccccc1C(=O)Nc1ccccc1)NC1CCCCC1,i,·,·,·,-15.7%
Fc1ccc(N2Cc3ccccc3-n3nncc3C2)cc1,6.7%,·,-104.4*,-11.6%,-8.8%
COC(=O)c1ccc2c(=O)n(CCCCCC(=O)NCCc3ccc(Cl)cc3)c(=O)[nH]c2c1,-10.1%,·,10.0,3.3%,-12.9%
COC(=O)c1c(-c2ccccc2)noc1C,6.6%,19.0%,-76.2*,2.6%,-1.9%
